# Rab9 prom act – activates the Rab9 promoter | Potency, µM (doses to about 9.22 µM), for the others: at the top dose activation, negative = inhibition, most hits filed as activators | Huh7 Rab9 promoter-luciferase reporter, luminescence, 24 h | 320,000 tested, 2.8% active | AID 485297; further: % of control where 0% means no effect; nearly all actives have a fitted effect of over 60% in size
#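 Cell-based reporter: Huh7 stable for Rab9 promoter-driven luciferase, plated in reduced-serum medium with 10% FBS at 1500 cells/well, compound-treated 24 h at 37 °C, luminescence read after 10 min reagent.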
# NPC1 prom act – NPC1 promoter activation; Potency, µM (series often up to 9.22 µM), for the others: at the highest dose activation, actives largely listed as activators; Huh7 NPC1 promoter luciferase reporter, 24 h; AID 485313; 320,000 tested, 2.4% active; further: % of control where 0% means no effect; nearly all actives have a fitted effect of over 60% in size
#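 Huh7 cells stably carrying NPC1 promoter–luciferase, plated in Opti-MEM with 10% FBS for 2 h, were exposed to compound in DMSO for 24 h at 37 °C; luciferase reagent was added for 10 min and luminescence read.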
# SMN2 splice enh – SMN2 splice variant enhancement | AID 1458 | 210,000 tested, 2.8% active | HEK293 SMN2-luciferase splicing reporter, luminescence, 30-36 h | Potency, µM (top dose mostly 46.1 µM), inactives show at the top dose activity change, positive = activation, most hits filed as activators; further: % of control where 0% means no effect; nearly all actives have a fitted effect of over 55% in size
#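 HEK293 cells carry an SMN2 minigene-luciferase reporter in which exon 7 inclusion puts luciferase in frame. Cells were seeded at 2000 cells/well, attached for 10-12 hours, then exposed to compounds for 30-36 hours at 37C before ONE-Glo luminescence.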
# ELG1 genotox – inducers of genotoxicity in HEK293T ELG1-luciferase cells; HEK293T ELG1-luciferase reporter, luminescence, 16 h; Potency, µM (top dose mostly 46 µM), inactives show at the highest dose activity change, positive = activation, hits mostly activators; 330,000 tested, 1.3% active; further: % of control where 0% means no effect; nearly all actives have a fitted effect of over 60% in size
#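 Quantitative HTS format in 1536-well plates. HEK293T ELG1-luciferase reporter cells receive test compound and are incubated 16 hr at 37 °C, 5% CO2; ONE-Glo added, 30 min room temperature, then luminescence read.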
# FLuc counter – counter-screen for miR-21 project: firefly luciferase inhibitors or activators. 360,000 tested, 6.9% active. purified FLuc, Km substrates, luminescence inhibition. P08659. Potency, µM (doses to about 57.5 µM), without a hit: at the highest dose activity change, negative = inhibition, actives largely listed as inhibitors. AID 588342;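 further: plate controls were vehicle for no effect and reference inhibitor for full effect; nearly all actives have a fitted effect of over 55% in size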
# Target sequence (P08659 whole entry, looked up): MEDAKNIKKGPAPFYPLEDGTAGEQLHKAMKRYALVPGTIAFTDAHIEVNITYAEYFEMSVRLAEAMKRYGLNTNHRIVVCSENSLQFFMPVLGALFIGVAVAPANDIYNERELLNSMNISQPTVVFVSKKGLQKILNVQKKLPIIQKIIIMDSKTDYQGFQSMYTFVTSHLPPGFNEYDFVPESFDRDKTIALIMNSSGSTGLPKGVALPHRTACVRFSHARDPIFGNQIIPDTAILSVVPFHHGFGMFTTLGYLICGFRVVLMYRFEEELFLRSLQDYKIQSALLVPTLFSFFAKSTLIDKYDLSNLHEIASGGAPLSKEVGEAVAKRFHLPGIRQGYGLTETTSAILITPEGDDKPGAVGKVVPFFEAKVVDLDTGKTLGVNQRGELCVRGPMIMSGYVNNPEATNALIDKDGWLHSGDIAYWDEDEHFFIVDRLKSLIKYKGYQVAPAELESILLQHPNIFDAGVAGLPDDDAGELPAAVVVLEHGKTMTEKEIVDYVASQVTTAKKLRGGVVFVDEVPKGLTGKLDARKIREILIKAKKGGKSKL
#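 Purified P. pyralis luciferase, 10 nM final, with Km-level 10 uM D-luciferin and 10 uM ATP in 50 mM Tris acetate pH 7.5, 10 mM Mg acetate, 0.01% Tween-20, 0.05% BSA; 6-point qHTS titration about 60 µM downward; luminescence read.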
# Active calls of the source: *; ? = inconclusive; · = no result given; [ ] = dose if it differs, or a comment. Only some compounds are listed: those with a hit (about 7.4% of all), similar ones and a draw of the others. The call rests on the fitted dose curve; in most records, active means well fitted curve in the direction sought with a large enough effect; inconclusive means small, poorly fitted or top-dose-only effect, or another doubt; inactive means no such curve, though single readings can be large; an effect the other way counts as inactive or inconclusive. Potency means the concentration at half of the fitted maximal effect.
SMILES,Rab9 prom act,NPC1 prom act,SMN2 splice enh,ELG1 genotox,FLuc counter
COc1cc(C(=O)Nc2nc(-c3ccc(C)cc3)cs2)ccc1OCC(=O)N1CCOCC1,29%,13%,-42%,-11%,?
O=C(CCl)Nc1cccc(-c2cnc3ccccc3n2)c1,-34%,-5%,-2%,-38%,12µM*
Cc1cc(Br)ccc1OCc1nc(-c2cccnc2)no1,?,29%,?,21µM*,?
COc1cc(CNc2ccc3[nH]c(=O)[nH]c3c2)cc(Cl)c1OCc1ccc(F)cc1,·,·,·,·,-4%
COc1ccc(OC)c(NC(=O)Nc2ccc(Cl)cc2)c1,7%,1%,-5%,-2%,19µM*
COC(=O)c1ccc(C(=O)OC)c(NC(=O)Nc2ccc3c(c2)OCO3)c1,?,?,?,15µM*,21µM*
Cc1c(C(=O)OC(C)C)sc(NC(=O)C2c3ccccc3Oc3ccccc32)c1C(=O)OC(C)C,·,·,-15%,·,-1%
COc1cc(C)ccc1OCc1cc(C(=O)N(Cc2nccn2C)C(C)C)no1,2.2µM*,2.5µM*,·,?,11µM*
CC(C)n1cnnc1SCC(=O)NCC(=O)Nc1ccc(F)cc1,14%,5%,·,-1%,3%
O=C1OC(c2ccc3c(c2)OCO3)=N/C1=C\c1ccc(C(=O)O)cc1,-3%,0%,·,0%,0.13µM*
CCc1ccc(-c2ccc(SCc3ccccn3)nn2)cc1,?,3.2µM*,?,?,8.5µM*
Cc1ccc2cc(CCNC(=O)c3cccs3)c(=O)[nH]c2c1C,2.8µM*,2.8µM*,10µM*,?,5.4µM*
C/C(=N\NC(=O)c1ccccc1F)c1cccc(NC(=O)c2ccccc2)c1,11%,24%,·,?,2.7µM*
Cc1ccc(-c2cc(NC(=O)c3cccc(C)c3)on2)cc1,·,·,?,·,-14%
CNC(=O)c1csc(-c2ccc(C)cc2)n1,?,?,25%,?,17µM*
COc1ccc(Br)cc1CNC(=O)CCCn1c(=O)c2cccn2c2ccccc21,·,·,·,·,-7%
CCCCC(=O)Nc1nnc(S(=O)(=O)N(C)Cc2ccc(Cl)cc2)s1,·,·,·,·,3%
CC(C)NC(=O)N1CC[C@@]2(CCCN(C(=O)c3cnccn3)C2)C1,·,·,-2%,·,·
CCOC(=O)c1cc(-c2ccc(C)o2)n[nH]1,-1%,-4%,-12%,4%,?
Cc1cccc(-c2[nH]c(C(C)(C)C)nc2-c2ccc3nccnc3c2)n1,-22%[46.1 µM],-11%[46.1 µM],·,·,·
N/C(=N\OC(=O)c1ccccc1Cl)c1cccnc1,?,3.5µM*,16µM*,?,4.3µM*
COc1ccc(NC(=O)c2ccc3ccccc3c2)cc1,0.71µM*,0.71µM*,·,2.3µM*,0.85µM*
COc1ccc(C2CC(=O)c3cc(-c4nc(-c5ccc(C)cc5)cs4)c(=O)[nH]c3C2)cc1 (stereo unspecified),·,·,-12%,·,6%
COc1ccc(NC(=O)Cn2nnc(C(=O)NCc3cccs3)c2N)cc1,0%,1%,-17%,?,-1%
CCN=C1NN=C(c2ccc(C)cc2)CS1,?,?,?,?,1.1µM*
SMILES,Rab9 prom act,NPC1 prom act,SMN2 splice enh,ELG1 genotox,FLuc counter
COc1ccc(NC(=O)Nc2cccc([N+](=O)[O-])c2)cc1Cl,16%,1%,-7%,-2%,21µM*
Cc1nc(C)c(-c2ccc(SCC(=O)Nc3cccc(C)c3C)nn2)s1,·,·,·,·,1%
CCN(CC)c1ccc(NC(=O)c2cnn3c(C(F)F)cc(-c4ccccc4)nc23)cc1,·,·,-1%,·,?
O=C=Nc1ccc(Cl)c(Cl)c1,·,·,5%,·,·
CCOC(=O)c1cc(C)sc1NC(=O)CN1CCN(C(=O)C2CCCO2)CC1 (stereo unspecified),6%,-3%,·,-10%,1%
Cc1nn(-c2ccc(Cl)nn2)c(=O)c2ccccc12,?,18%,?,?,17µM*
CCn1ccc(C(=O)Nc2ncc(C)s2)n1,0.79µM*,0.79µM*,·,0%,?
COc1ccc(-c2nnc(NC(=O)c3cc(C)on3)s2)cc1,-1%,9%,?,?,12µM*
Cc1cc(C(=O)CSc2n[nH]c(-c3ccccc3F)n2)c(C)n1Cc1cccs1,-5%,0%,-8%,-5%,17µM*
CCC/C(=N/NC(=O)c1ccc2c(c1)OCO2)c1cccs1,?,13%,20µM*,13%,17µM*
Cc1ccccc1NC(=O)CSc1cn(CC(=O)N(C(C)C)C(C)C)c2ccccc12,·,·,·,·,3%
CC(=O)c1ccc(NC(=O)c2nc3ccccc3n(C)c2=O)cc1,·,·,·,·,4.8µM*
Cc1ccc(NC(=O)CCc2c(C)nn(-c3ccc(N4CCOCC4)nn3)c2C)cc1F,?,?,·,12%,13µM*
Nc1ncnc2c1nc(-c1ccccc1)n2[C@H]1O[C@@H](CO)[C@@H](O)[C@H]1O,·,·,-15%[9.22 µM],·,·
Cc1ccc(N=Cc2c(O)c3ccccc3oc2=O)c(C)c1,1%,-3%,·,4%,0.21µM*
Cc1ccc(C)c(CNC(=O)c2ccc3c(c2)nc2n3CCCCC2)c1,·,·,·,·,15µM*
CN(CCC#N)C(=O)CSc1ncnc2sc(-c3ccccc3)cc12,20%,16%,-22%,-1%,11µM*
COc1ccc(-n2nc(C(=O)NCCc3cccc(C)c3)c3c4ccccc4n(C)c3c2=O)cc1Cl,·,·,-7%,·,0%
Cc1ccc(N=Nc2c(O)[nH]c3ccc(F)cc23)cc1,2.8µM*,3.2µM*,·,?,?
C=Cc1cccc(C)c1,·,·,-3%,·,·
COCCN(Cc1ccc(C)c(Br)c1)S(=O)(=O)c1ccc2[nH]c(=O)ccc2c1,·,·,·,·,-7%
O=C(COc1ccc2c(c1)OCO2)Nc1ccccc1F,?,?,6%,?,6µM*
Cc1ccc(-c2nc3ccccn3c2NCc2ccc3c(c2)OCO3)cc1,?,?,?,3%,12µM*
O=C(Nc1cccc(F)c1)c1oc2ccccc2c1NC(=O)C12CC3CC(CC(C3)C1)C2,·,·,6%,·,-2%
Cc1ccc2occ(CC(=O)N(Cc3ccccc3Cl)C3CCS(=O)(=O)C3)c2c1 (stereo unspecified),·,·,-6%,·,0%
SMILES,Rab9 prom act,NPC1 prom act,SMN2 splice enh,ELG1 genotox,FLuc counter
Oc1ccc(C=Nc2ccccc2-c2nc3ccccc3[nH]2)cc1,13%,?,13µM*,9%,27µM*
N#Cc1ccc(OCC(=O)NC2CCCCCC2)cc1,·,·,·,1%,·
Cc1ccc(NC(=O)CN2CCN(C3CCCCC3)C(=O)C2=O)cc1,·,·,·,·,-6%
CC1(COc2ccc(CC3SC(=O)NC3=O)cc2)CCCCC1 (stereo unspecified),·,·,5%,·,·
C[Si](C)(C)C#Cc1ccccc1NC(=S)Nc1ccccc1,·,·,24%,·,·
Cc1nc2nc(-c3ccc(Cl)cc3)[nH]n2c(=O)c1Cc1ccccc1,27%,?,?,?,3µM*
Cc1ccccc1Cn1c(=O)n(CCCCC(=O)NCc2ccc3c(c2)OCO3)c(=O)c2ccccc21,·,·,1%,·,2%

# From PubChem BioAssay
